Compound activity as filed in PubChem.
Only some compounds are listed: those with a hit (about 7.7% of all), similar ones and a draw of the others.
FMDV inh = antivirals against foot and mouth disease virus; FMDV antiviral cell-based qHTS; Potency, µM (highest dose often 57.9 µM), inactives show at the top dose activity change, negative = inhibition, most hits filed as inhibitors; 1.2% of 410,000 active; calls by dose curve; tested in HEK293T cells; further: read-out not given here; potency means the concentration at half of the fitted maximal effect; nearly all actives have a fitted effect of over 45% in size
HCMV inh = human cytomegalovirus inhibition; HFF cells, HCMV-luciferase reporter, 72 h; hits give low values; activity change, negative = inhibition, % at 57.5 µM; 4.5% of 410,000 active; in the data active means activity change below about -60%
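Two compound doses tested in HFFs infected with HCMV-luciferase, MOI 1 PFU/cell, 72 h at 37C. Lysate luminescence read with OneGlo; data normalized against buffer-only and 10uM Salinomycin inhibitor controls.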
RE007 growth inh = less growth of the S. pombe RE007 Vpr strain. Potency, µM (doses to about 92.2 µM), without a hit: at the top dose activity change, negative = less growth, most hits filed as inhibitors. S. pombe RE007 Vpr strain, BacTiter-Glo ATP luminescence, 24 h. 0.21% of 360,000 active; active means well fitted falling curve with a large enough effect; further: potency means the concentration at half of the fitted maximal effect; nearly all actives have a fitted effect of over 50% in size
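Fission yeast RE007 carrying one integrated HIV-1 vpr copy, seeded at OD 0.01 in PMG+AL medium with 23 nL pinned compound. Grown 24 h at 30 degrees; viability read by BacTiter-Glo luminescence after 5 min.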
Giardia FBPA inh = blocks Giardia fructose-bisphosphate aldolase activity; AID 2451; 0.71% of 290,000 active; Potency, µM (highest dose often 59.6 µM), without a hit: top-dose activity, negative = inhibition, usual class: inhibitors; purified Giardia FBPA; further: potency means the concentration at half of the fitted maximal effect; nearly all actives have a fitted effect of over 55% in size
Target sequence (A8B2U2 whole entry, looked up): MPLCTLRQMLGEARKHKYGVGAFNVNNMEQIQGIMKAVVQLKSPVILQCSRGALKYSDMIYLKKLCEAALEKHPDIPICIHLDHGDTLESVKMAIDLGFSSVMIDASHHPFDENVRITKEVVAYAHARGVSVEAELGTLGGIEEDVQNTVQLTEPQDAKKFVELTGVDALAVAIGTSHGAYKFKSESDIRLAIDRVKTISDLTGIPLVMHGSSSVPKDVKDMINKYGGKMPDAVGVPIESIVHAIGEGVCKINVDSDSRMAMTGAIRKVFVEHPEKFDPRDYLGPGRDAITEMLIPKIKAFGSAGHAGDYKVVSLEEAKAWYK
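Giardia FBPA (40 nM reagent) was preincubated 10 min at RT with compound (up to 57.5 uM final), then substrate plus GAPDH/TPI/NAD/arsenate coupling system with diaphorase/resazurin was added; resorufin fluorescence (525/598 nm) was read after 20 min.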
Sm TGR inh = S. mansoni TGR enzyme inhibition. purified TGR, DTNB reduction, TNB absorbance 405 nm. Potency, µM (doses to about 114 µM), without a hit: top-dose activity change, negative = inhibition, usual class: inhibitors. 3% of 360,000 active. AID 485364; further: potency means the concentration at half of the fitted maximal effect; nearly all actives have a fitted effect of over 60% in size
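Kinetic colorimetric format: TGR-catalysed, NADPH-driven DTNB reduction monitored via TNB absorbance. Enzyme dispensed at 20 nM; compound exposure 15 min at room temperature before reaction start.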
Tb PYK inh = inhibitors of Trypanosoma brucei pyruvate kinase; TbPYK enzyme, Kinase-Glo Plus ATP luminescence, 45 min; Potency, µM (top dose mostly 76.8 µM), for inactives: at the top dose activity, negative = inhibition, actives largely listed as inhibitors; 0.12% of 410,000 active; further: potency means the concentration at half of the fitted maximal effect; nearly all actives have a fitted effect of over 50% in size
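T. brucei PYK with substrate was exposed to pin-transferred compounds across a concentration series, then started with 130 uM ADP (final). After 45 min at room temperature, Kinase-Glo Plus luminescence was read, normalized and curve-fitted.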
The depositor's hits bear a star; u = inconclusive; x = not tested or not shown; [ ] = another dose, or the depositor's remark. Unless noted, the call rests on the fitted dose curve; in most records, active means well fitted curve in the direction sought with a large enough effect; inconclusive means small, poorly fitted or top-dose-only effect, or another doubt; inactive means no such curve, though single readings can be large; an effect the other way counts as inactive or inconclusive. On the % scale 0 is the no-effect control and ±100 the full control effect.

SMILES | FMDV inh | HCMV inh | RE007 growth inh | Giardia FBPA inh | Sm TGR inh | Tb PYK inh
COC(=O)c1cn([C@@H]2C[C@@H](C(=O)N3CCCCCC3)N(Cc3cc4ccccc4s3)C2)nn1 | 2% | x | x | x | x | x
CSCCC(c1nnnn1C1CCCCC1)N1CCC(n2c(=O)[nH]c3ccccc32)CC1 (stereo not given) | u | -93* | 5% | x | x | -1%
O=C(/C=C/c1ccc([N+](=O)[O-])s1)N1CCCCC1 | 4% | u | u | 1% | 20µM* | -3%
Cc1n[nH]c(C)c1S(=O)(=O)N1CCCC(C(=O)N2CCN(c3ccc(Cl)cc3)CC2)C1 (stereo not given) | 20µM* | -76* | -1% | 10% | 8% | 1%
Cc1ccc2[nH]c(=O)c3cc(C(=O)NCCCN4CCC(C)CC4)sc3c2c1 | 1% | -20 | x | x | 7% | -2%
O=C(NC(=S)Nc1ccccc1)c1cccs1 | 47% | -2 | -13% | u | 7.9µM* | 1%
Cc1cccc(N2CCN(C(=O)C3CCC(CNS(=O)(=O)c4cccs4)CC3)CC2)c1C (stereo not given) | -14% | -61* | 1% | 4% | 1% | -10%
CCN(CC)S(=O)(=O)c1ccc(NC(=O)NCc2noc3ccc(C)cc23)cc1 | u | -39 | x | x | 6% | 10%
Cc1ccsc1C(=O)N(Cc1cc2cc3c(cc2nc1N1CCOCC1)CCC3)CC1CCCO1 (stereo not given) | -1% | x | x | x | x | x
CN1CCN(c2ncc3c(n2)CCN(Cc2cc(Br)cs2)C3)CC1 | -20% | -13 | x | x | -14% | 3%
C=C(c1ccccc1)[C@H](C#N)C1CCCC1 | x | 15 | x | x | x | x
O=C(NCCc1c[nH]c2ccccc12)O[C@H]1CC[C@@]23CCCN2C(=O)CCC[C@H]3[C@H]1Cc1ccccc1 | x | 16 | x | x | x | x
CCOc1ccc(/C=C/C(=O)c2ccccc2)cc1OC | -15% | -1 | -19% | -3% | -18% | 2%
Cc1ccccc1C1C(C#N)=C2N=C(N)c3ccccc3N2C2=C1C(=O)CCC2 (stereo not given) | 9% | -10 | -15% | -5% | 17% | -1%
CO[C@@]12[C@@H]3N[C@@H]3CN1C1=C(C(=O)C(N)=C(C)C1=O)[C@@H]2COC(N)=O | -4% | -97* | -30% | x | x | -3%
COC(=O)c1ccc(-c2nc3cc(Cl)c(N)cc3s2)cc1 | 10µM* | 76 | -10% | u | 1% | -27%
O=C(N/N=C\c1c(O)ccc2ccccc12)c1ccc(S(=O)(=O)N2CCCCC2)cc1 | -12% | -103* | -19% | 0% | -1% | 4%
CN(C(=O)COc1cc(=O)n(C)c2ccccc12)c1cccc(Cl)c1 | -24% | -32 | 10% | -17% | -15% | -17%
CCOC(=O)c1c(S(=O)(=O)N2CCN(c3ccccc3OC)CC2)c(C)n(C)c1C | -8% | 8 | x | x | -4% | -1%
O=C(CNCC(=O)Nc1ccc(F)c(F)c1F)Nc1ccc(F)c(F)c1F | -4% | -83* | -1% | -10% | 4% | -7%
CCN(c1ccccc1)S(=O)(=O)c1ccc(C(=O)Nc2ccncc2)cc1 | 25µM* | -25 | u | x | -3% | 1%
CC#CC(C)C(OCOC)C(CC(C)Cc1cc(Br)cc(OCc2ccccc2)c1OC)OC (stereo not given) | x | x | x | 1%[12.9 µM] | x | x
COc1ccc(/C=N/NC(=O)c2cccc([N+](=O)[O-])c2)cc1O | 65% | -28 | -11% | -3% | x | -1%
